Several values for one entry are separate records, joined by “and”; a condition that tells them apart may be missing. Equal entries are not always repeated. Activity calls are given as the source filed them. Rule for the calls: active = hit-call score of the fitted dose curve at least 0.9, where 1 is the maximum; inactive = score below 0.9.

Our source for the outcome and AC50 values is PubChem BioAssay (EPA / NIEHS).

Read-out in the experiment: Monokine induced gamma interferon (MIG), CXCL9 (gene 4283)
In words: BSK_SAg_MIG: BioMAP Diversity Plus: SAg Assay for Monokine induced gamma interferon (MIG) Biomarker Activity (AID 2283092). Particulars: primary human HUVEC with PBMC; actives raise or lower the signal. The protocol:
BSK_SAg is a cell-based, multiplexed-readout assay that uses umbilical vein endothelium and peripheral blood mononuclear cells, a human vascular primary cell co-culture, with measurements taken at 24 hours after chemical dosing in a 96-well plate.BSK_SAg_MIG is an assay component measured in the BSK_SAg assay. It measures MIG antibody related to regulation of gene expression using ELISA technology.Data from the assay component BSK_SAg_MIG was analyzed into 1 assay endpoint. This assay endpoint, BSK_SAg_MIG, was analyzed with bidirectional fitting relative to DMSO as the negative control and baseline of activity. Using a type of binding reporter, gain or loss-of-signal activity can be used to understand changes in the signaling as they relate to the gene CXCL9. Furthermore, this assay endpoint can be referred to as a primary readout, because this assay has produced multiple assay endpoints where this one serves a signaling function. To generalize the intended target to other relatable targets, this assay endpoint is annotated to the cytokine intended target family, where the subfamily is chemotactic factor.
The levels of cell surface (or secreted, indicated by the prefix "s") biomarker endpoints were measured by ELISA. Overt cytotoxicity to cells in confluent adherent cultures (all systems other than the BT system) was assessed by measuring total protein levels using sulforhodamine B (SRB) staining in parallel cultures at the time of biomarker measurements, indicated as SRB endpoints. For proliferation assays for adherent cell types, individual cell types are cultured at sub-confluence and relative cell numbers quantified by SRB staining at time points optimized for each system (48 h: 3C and CASM3C systems; 72 h: BT and HDF3CGF systems; 96 h: SAg system). SRB was performed by staining cells with 0.1% SRB after fixation with 10% TCA and reading wells at 560 nm.Viability and proliferation of PBMC (T cells) was quantified by Alamar Blue reduction for the SAg and BT systems. For PBMC viability (referred to as PBMC Cytotoxicity within the assay endpoint names), cells were plated (75,000/well in a 96-well plate) and then chemical samples added for 1 h before addition of activators, SEB and TSST-1 (20 ng/mL final concentration each). Cells were incubated for 90 h. Then, Alamar Blue (20 uL/well) (Invitrogen, Cat DAL1100) was added for 6 h, and the plates were read with a fluorescence microplate reader at 546/580 nm (excitation/emission). For PBMC proliferation, cells were plated and activated as above but incubated for only 16 h prior to addition of Alamar Blue. Plates were read after 6 h.
Turning to `c1ccc(-c2ccccn2)nc1`, the result was inactive.

For the molecule `CN1C(=O)N(C)C(O)C1O` (stereo unspecified), the outcome was inactive.

`C=C[Si](OC(C)=O)(OC(C)=O)OC(C)=O`: the outcome was inactive.

For the molecule `CCO[Si](C)(OCC)OCC`, the outcome was inactive.

For `O=C(Nc1ccccc1SSc1ccccc1NC(=O)c1ccccc1)c1ccccc1`, the result was inactive.

`O=C1CCCN1CCO`: the outcome was inactive.

For the molecule `c1ccc2c(c1)ccc1cc3c(ccc4ccccc43)cc12`, the result was inactive.

Consider `O=C(c1ccc(O)cc1)c1ccc(O)cc1O`, for which the outcome was inactive.

Regarding `CCCCCCCCc1ccc(Nc2ccc(CCCCCCCC)cc2)cc1`, the result was inactive.

Consider `CCCCCCCCCCCCCCCC[N+](C)(C)CC`, for which the AC50 is 3.51 µM (active).

In the case of `C=CC=CC=CCCCCC`, the outcome was inactive.

Take `c1ccc2c(c1)ccc1ncccc12`: the outcome was inactive.

Consider `CCCCC(CC)COCC1CO1` (stereo unspecified), for which the outcome was inactive.

For the molecule `CCOc1nc(F)cc2nc(S(=O)(=O)Nc3c(Cl)cccc3C(=O)OC)nn12`, the result was inactive.

In the case of `Nc1ccc(N)c(Cl)c1`, the AC50 was 30.4 µM (active) and 31.3 µM (active).

In the case of `COCc1c(C(C)C)nc(C(C)C)c(/C=C/[C@@H](O)C[C@@H](O)CC(=O)O)c1-c1ccc(F)cc1`, the result was inactive.

As for `CCCCC/C=C\C/C=C\CCCCCCCC(=O)OC`, the AC50 is 31.4 µM (active).

Take `CCO[Si](CCCN=C=O)(OCC)OCC`: the outcome was inactive.

Consider `COc1ccc2nc(N)sc2c1`, for which the outcome was inactive.

Turning to `N#[N+]c1ccc2c(S(=O)(=O)[O-])cccc2c1O`, the result was inactive.

Consider `C=CC(=O)OCC(Br)CBr` (stereo unspecified), for which the AC50 was 20 µM (active).

Consider `CCOC(=O)c1ccccc1C(=C1C=C(Br)C(=O)C(Br)=C1)c1cc(Br)c(O)c(Br)c1`, for which the AC50 was 22.2 µM (active) and 23 µM (active).

As for `C=CCOc1c(Br)cc(Br)cc1Br`, the result was inactive.

Take `CC(C)C(=O)C(C)C`: the outcome was inactive.

With `CCCCC(CC)COC(=O)c1ccccc1O` (stereo unspecified), the result was inactive.

On to `S=C(NC1CCCCC1)NC1CCCCC1`, for which the outcome was inactive.

With `O=c1c2ccccc2oc2ccccc12`, the result was inactive.

As to `O=C(Cl)c1cc(C(=O)Cl)cc(C(=O)Cl)c1`, the AC50 was 34.2 µM (active).

Take `C=CCOCC(O)CCl` (stereo unspecified): the result was inactive.

In the case of `CC1OC1C1CCC2(C)OC2C1` (stereo unspecified), the result was inactive.

`CO[Si](OC)(OC)c1ccccc1`: the result was inactive.

As to `C#CC1(O)CC[C@H]2[C@@H]3CCC4=CCCC[C@@H]4[C@H]3CC[C@@]21C` (stereo partly specified), the AC50 was 31.8 µM (active).

For `CCCCNc1ccc(NCCCC)c2c1C(=O)c1ccccc1C2=O`, the outcome was inactive.

Take `CC(C)(c1cc(Br)c(OCCO)c(Br)c1)c1cc(Br)c(OCCO)c(Br)c1`: the result was inactive.

Turning to `C/C=C\C/C=C/CCCCCCCCOC(C)=O`, the outcome was inactive.

For the molecule `O=Nc1ccc(O)cc1`, the outcome was inactive.

As a reminder, the AC50 is the concentration giving half of the maximal activity seen.
